Screening data: PubChem BioAssay, National Center for Advancing Translational Sciences (NCATS)
HT1080-NT tox – qHTS for induction of synthetic lethality in tumor cells producing 2HG: qHTS for the HT-1080-NT fibrosarcoma cell line. HT-1080-NT fibrosarcoma viability, CellTiter-Glo ATP luminescence, 48 h. Potency, µM (titrated, usually from 46.1 µM), for the others: at the highest dose activity, negative = less viability, usual class: cytotoxic. actives 1.6% (n = 360,000);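 further: NT is the 2HG producing partner of a matched IDH1 knockdown line; potency means the concentration at half of the fitted maximal effect; 0% = DMSO-treated cells and -100% = media-only wells without cells; nearly all actives have a fitted effect of over 55% in size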
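Compounds were tested in concentration-response format on HT-1080-NT cells for 48 hours at 37 degrees C. Cell viability came from CellTiter-Glo luminescence; curves were classified by r2, response magnitude and activity.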
HT1080 IDH1KD tx – qHTS for induction of synthetic lethality in tumor cells producing 2HG: qHTS for the HT-1080-IDH1KD cell line | AID 686971, 2013 | Potency, µM (series often up to 46.1 µM), without a hit: at the highest dose activity, negative = toxicity, hits mostly cytotoxic | actives 2% (n = 360,000) | HT-1080 IDH1 knockdown viability, ATP luminescence, 48 h;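 further: potency means the concentration at half of the fitted maximal effect; 0% = DMSO wells and -100% = cell-free medium wells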
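After a 2 h attachment period, IDH1KD HT-1080 cells took pin-transferred compound for 48 h at 37 °C; ATP-based luminescence after 10 min room-temperature reagent incubation reported viability.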
TDP1 cell noCPT – qHTS for Inhibitors of human tyrosyl-DNA phosphodiesterase 1 (TDP1): qHTS in cells in absence of CPT; DT40 Tdp1-/- hTDP1 cells, no CPT, ATP luminescence, 48 h; Potency, µM (top dose mostly 46.2 µM), inactives show at the highest dose activity change, negative = growth inhibition, usual class: inhibitors; actives 15% (n = 420,000); further: potency means the concentration at half of the fitted maximal effect; nearly all actives have a fitted effect of over 55% in size
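Compound effects on proliferation are scored in DT40 Tdp1-/-;hTDP1 cells in the absence of CPT. ATP levels (CellTiter-Glo luminescence) are recorded after a ≥48 hr, 37 °C incubation.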
IL-1B inflam inh – qHTS for Inhibitors of Inflammasome Signaling: IL-1-beta AlphaLISA Primary Screen; actives 4.7% (n = 360,000); THP-1 LPS/ATP IL-1B secretion, AlphaLISA, 16 h; stronger effect = lower value; AID 743279, 2014; activity change, % at 57.5 µM; in the data active means activity change below about -50%; inconclusive means mostly about -30% to -49%
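THP-1 cells pretreated 1 hr with compounds (up to 57.5 uM final), then stimulated with LPS (250 ng/mL final) plus ATP (1.25 mM final); secreted IL-1B measured by AlphaLISA after 16 hr, decreased signal indicating inhibition.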
ELG1 repair inh – qHTS screen for small molecules that inhibit ELG1-dependent DNA repair in human embryonic kidney (HEK293T) cells expressing luciferase-tagged ELG1 | actives 2.3% (n = 330,000) | HEK293T ELG1-luciferase reporter, luminescence, 16 h; DNA damage induced by 5-fluorouridine | Potency, µM (titrated, usually from 46.1 µM), without a hit: top-dose activity change, negative = inhibition, most hits filed as inhibitors; further: potency means the concentration at half of the fitted maximal effect; nearly all actives have a fitted effect of over 55% in size
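Quantitative HTS, concentration-response format. 2,000 cells/well co-treated with 5-fluorouridine and compound, 16 hr in 5% CO2 at 37 °C; ONE-Glo luminescence read after 30 min.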
DT40 TDP1 CPT – qHTS for Inhibitors of human tyrosyl-DNA phosphodiesterase 1 (TDP1): qHTS in cells in presence of CPT; chicken DT40 Tdp1-/-;hTDP1 cells + 20 nM CPT, ATP luminescence, 48 h; Potency, µM (highest dose often 46.2 µM), without a hit: at the highest dose activity change, negative = growth inhibition, most hits filed as inhibitors; actives 12% (n = 420,000); further: potency means the concentration at half of the fitted maximal effect; nearly all actives have a fitted effect of over 55% in size
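Chicken DT40 Tdp1-/- cells stably complemented with human TDP1 were seeded at 400 cells/well in medium containing 20 nM camptothecin, exposed to pin-transferred compounds, and grown at 37 °C for at least 48 hr. Viability was read as ATP luminescence.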
The depositor's hits bear a star; ? = inconclusive; . = no result shown; ! = not active in a repeat; [ ] = remark or other dose. A selection: hits, their analogues and other compounds. The true share with any hit is near 19%. Unless noted, the call rests on the fitted dose curve; in most records, active means well fitted curve in the direction sought with a large enough effect; inconclusive means small, poorly fitted or top-dose-only effect, or another doubt; inactive means no such curve, though single readings can be large; an effect the other way counts as inactive or inconclusive. Unless noted, on the % scale 0 is the no-effect control and ±100 the full control effect.

SMILES | HT1080-NT tox | HT1080 IDH1KD tx | TDP1 cell noCPT | IL-1B inflam inh | ELG1 repair inh | DT40 TDP1 CPT
CN1CCC(O)(c2ccc(Cl)cc2)C(C(=O)c2ccc(Cl)cc2)C1 (centres undefined) | -1% | 5% | 2.9µM* | -15 | 2% | 2.6µM*
COC(=O)C1=C(c2ccc(F)cc2OCc2ccccc2)C[C@@H]2CC[C@H]1N2C(=O)NCc1ccccc1OC | -5% | -12% | ? | 0 | ? | 26µM*
O=C1CN=C(c2ccc(Br)cc2)c2c(sc3c2CCCC3)N1CCN1CCCCC1 | ? | -3% | 5.8µM* | ? | ? | 10µM*
Nc1ccc(CCN2CCN(c3cccc(C(F)(F)F)c3)CC2)cc1 | -27% | -23% | 23µM* | -10 | . | ?
CC[C@H](C)[C@H](NC(=O)[C@H](CCCN=C(N)N)NC(=O)[C@H](CCCN=C(N)N)NC(=O)[C@H](CC(C)C)NC(=O)[C@H](Cc1ccccc1)NC(=O)CNC(=O)CNC(=O)[C@@H](N)Cc1ccc(O)cc1)C(=O)N[C@@H](CCCN=C(N)N)C(=O)N1CCC[C@H]1C(=O)N[C@@H](CCCCN)C(=O)N[C@@H](CC(C)C)C(=O)N[C@@H](CCCCN)C(=O)O | . | . | 2%[4.12 µM] | . | . | 8%[4.12 µM]
CCOC(=O)[C@]12Cc3ccsc3[C@H]1N(Cc1ccccc1)C(=O)c1ccccc12 | -7% | 0% | 18µM* | -29 | . | ?
O=P1(c2ccccc2)CC=CC1 | ? | 14% | -2% | 27 | . | -9%
O=C(CCc1nnc2ccc(NCc3ccc(F)cc3)nn12)N1CCC2(CC1)OCCO2 | 2% | 8% | 24% | -1 | ? | -8%
CCC1(CC)C(=O)NC(=O)NC1=O | . | . | 19% | . | . | 2%
Cc1ccc(-c2nc(CN3C(=O)CN=C(c4ccccc4)c4ccccc43)c(C)o2)cc1 | . | . | 18µM* | . | . | ?
O=C1NCN(c2ccccc2)C12CCN(C(c1cccc3ccccc13)c1nnnn1Cc1ccccc1)CC2 (centres undefined) | ? | ? | 23µM* | ? | . | 18µM*
COc1cc2c(cc1OC)-c1c(OC)c(OC)c(OC)c3ccnc(c13)C2=O | 2% | 2% | 3.7µM* | ? | 6.5µM* | 4.1µM*
NC(Cc1ccc(Cl)cc1)c1csc(Nc2cnccn2)n1 (centres undefined) | ? | ? | -83% | ? | . | -89%
O=C(NCCSc1c(-c2ccccc2)[nH]c2ccccc12)c1ccc(S(=O)(=O)N2CCOCC2)cc1 | . | . | 8.2µM* | . | . | 5.8µM*
CN1CCCN(C(=O)COc2cccc(C(F)(F)F)c2)CC1 | 12% | 8% | 19% | 8 | 6% | -4%
COC(=O)[C@@]1(C)CC[C@]2(C)CC[C@@]3(C)C(=CC(=O)C4[C@@]5(C)CC[C@H](O)C(C)(C)[C@@H]5CC[C@]43C)[C@H]2C1 (some centres undefined) | 12% | 6% | ? | 6 | ? | -28%
Cc1oc(-c2ccccc2Cl)nc1CN1C(=O)CN=C(c2ccccc2)c2ccccc21 | 2% | -13% | 21µM* | ? | ? | ?
CNC(=O)c1cccn(Cc2cc(C(F)(F)F)cc(C(F)(F)F)c2)c1=O | ? | ? | ? | 49 | 6.5µM* | ?
CNC(=O)C[C@H]1CC[C@@H]2NC[C@H](O)COC[C@H]2O1 | 5% | 19% | 10% | 19 | . | 6%
C[n+]1c(-c2ccccc2)c2cc(N)ccc2c2ccc(N)cc21 | 6.5µM* | 1.3µM* | 0.16µM* | 0 | ? | 0.52µM*
Cc1ccc(Cl)cc1Nc1nn2c(=O)c3ccc(C(=O)NCc4cccs4)cc3nc2s1 | . | . | 16µM* | . | . | 15µM*
O=C1NCN(c2ccccc2)C12CCN(C(c1cccc3ccccc13)c1nnnn1-c1ccc3c(c1)OCCO3)CC2 (centres undefined) | 2% | -2% | ? | ? | . | ?
CCCCCCC(=O)O[C@H]1CC[C@H]2[C@@H]3CC[C@H]4CC(=O)C=C(C)[C@]4(C)[C@H]3CC[C@]12C | . | . | ? | . | . | 3%
O=C1Nc2ccccc2Oc2ccccc21 | -3% | 0% | 10% | ? | . | 7%
C#CCOCCOCCOCCNc1nc(N2CCN(C(=O)CCCCCCCCCCNC(=O)[C@H]([C@@H](C)CC)n3cc(CCCCN=C(N)N)nn3)CC2)nc(N2CCN(C(=O)CCCCCCCCCCNC(=O)[C@H](CO)n3cc(CCCCCN)nn3)CC2)n1 | ? | ? | 21µM* | -73* | ? | 15µM*
SMILES | HT1080-NT tox | HT1080 IDH1KD tx | TDP1 cell noCPT | IL-1B inflam inh | ELG1 repair inh | DT40 TDP1 CPT
[O]=[Cd] | . | . | 11% | . | . | -4%
O=C1NCN(c2ccccc2)C12CCN(C(c1ccccc1)c1nnnn1C1CCCC1)CC2 (centres undefined) | -1% | -8% | ? | ? | . | ?
CCC1(CCC(C)C)C(=O)NC(=O)N(c2ccccc2)C1=O (centres undefined) | 13% | 16% | ? | 11 | . | -26%
CCOc1ccc(-c2cc(C(=O)N3CCN(c4cccc(C(F)(F)F)c4)CC3)c3ccccc3n2)cc1 | . | . | 4.6µM* | . | . | 5.2µM*
O=c1[nH]c(=S)n(C2CC2)c(O)c1/C=N/Nc1ccccc1 | ? | 2.3µM* | -9% | -13 | 18% | -7%
c1csc(C2(N3CCCCC3)CCCCC2)c1 | . | . | -16% | . | . | 7%
CCCCNC(C)(C)[P+](=O)O | . | . | 7% | . | . | -4%
O=c1[nH]c(O)c(N=Nc2ccc(S(=O)(=O)N3CCOCC3)cc2)c(=O)[nH]1 | 9% | 24% | -6% | -12 | -11% | 28%
CCCNC(=O)N1[C@H]2CC[C@@H]1C(C(=O)OC)=C(c1ccc(-c3ccccc3)c(F)c1)C2 | -13% | -6% | 7.3µM* | ? | 0% | 9.2µM*
